High-throughput results from PubChem BioAssay.
Shown are actives, neighbours in structure and some others; about 12% of the full set was active somewhere.
BAZ2B block: qHTS Assay for Inhibitors of BAZ2B; Bromodomain adjacent to zinc finger domain protein 2B (Homo sapiens), Q9UIF8; AlphaScreen BAZ2B-H3K14Ac peptide displacement; Potency, µM (titrated, usually from 114 µM), most hits filed as inhibitors; 360,000 compounds, 4.4% hits; AID 504333, 2011; further: nearly all actives have a fitted effect of over 60% in size
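Complex of BAZ2B and biotin-H3K14Ac (50 nM apiece) forms over 30 min at RT, then faces library compounds up to 110 uM for another 30 min; AlphaScreen beads added, 20 min dark incubation, luminescence read.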
JMJD2A Tudor inh: qHTS Assay for Inhibitors of JMJD2A-Tudor Domain. AlphaScreen JMJD2A-Tudor / H3K4me3 peptide binding. Potency, µM (top dose mostly 114 µM), most hits filed as inhibitors. 390,000 compounds, 4.4% hits. AID 504339, 2011; further: nearly all actives have a fitted effect of over 50% in size
Target sequence (O75164 whole entry, looked up, the tested form may be a part): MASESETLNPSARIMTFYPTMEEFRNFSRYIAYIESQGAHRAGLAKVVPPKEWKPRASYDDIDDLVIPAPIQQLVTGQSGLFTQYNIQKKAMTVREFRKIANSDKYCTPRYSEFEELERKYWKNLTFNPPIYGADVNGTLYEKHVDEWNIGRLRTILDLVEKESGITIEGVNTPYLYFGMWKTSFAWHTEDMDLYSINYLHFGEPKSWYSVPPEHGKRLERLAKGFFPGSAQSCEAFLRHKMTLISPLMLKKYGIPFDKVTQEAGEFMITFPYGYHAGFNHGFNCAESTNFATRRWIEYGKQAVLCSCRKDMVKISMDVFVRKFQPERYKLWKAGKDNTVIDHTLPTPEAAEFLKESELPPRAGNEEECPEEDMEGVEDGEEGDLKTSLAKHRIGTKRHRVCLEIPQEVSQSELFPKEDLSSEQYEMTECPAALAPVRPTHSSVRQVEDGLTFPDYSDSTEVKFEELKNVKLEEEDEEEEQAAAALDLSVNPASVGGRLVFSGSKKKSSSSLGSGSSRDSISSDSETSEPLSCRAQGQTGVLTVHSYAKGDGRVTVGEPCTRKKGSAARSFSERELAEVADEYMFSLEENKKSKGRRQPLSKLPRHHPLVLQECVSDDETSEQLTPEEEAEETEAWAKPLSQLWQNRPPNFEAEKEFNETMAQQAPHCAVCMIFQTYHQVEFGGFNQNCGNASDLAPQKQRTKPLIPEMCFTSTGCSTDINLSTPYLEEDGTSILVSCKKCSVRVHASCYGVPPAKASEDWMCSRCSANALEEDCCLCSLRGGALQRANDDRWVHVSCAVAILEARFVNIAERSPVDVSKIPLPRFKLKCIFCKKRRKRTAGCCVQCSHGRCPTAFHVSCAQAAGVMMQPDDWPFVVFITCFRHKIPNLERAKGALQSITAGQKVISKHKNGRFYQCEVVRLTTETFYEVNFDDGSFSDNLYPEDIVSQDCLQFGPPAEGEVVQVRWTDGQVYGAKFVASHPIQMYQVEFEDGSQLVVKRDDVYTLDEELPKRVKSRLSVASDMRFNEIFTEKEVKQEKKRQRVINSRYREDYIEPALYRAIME
G9a inh: qHTS Assay for Inhibitors of Histone Lysine Methyltransferase G9a. Potency, µM (top dose mostly 102 µM), actives largely listed as inhibitors. 350,000 compounds, 8.8% hits. G9a H3K9 monomethylation, AlphaScreen, 2 h. Histone-lysine N-methyltransferase EHMT2 (Homo sapiens), Q96KQ7; further: nearly all actives have a fitted effect of over 75% in size
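G9a (20 nM) preincubated 15 min RT with compounds, then 500 nM biotinylated H3K9 peptide and 20 uM SAM added; 2 h RT reaction. Monomethyl-H3K9 product detected by AlphaScreen with anti-H3K9me1 antibody, streptavidin donor and anti-rabbit IgG acceptor beads.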
Sfp PPTase inh: qHTS Assay for Inhibitors of Bacillus subtilis Sfp phosphopantetheinyl transferase (PPTase). 4'-phosphopantetheinyl transferase ffp (Bacillus subtilis), Q9F4F7. 310,000 compounds, 3.5% hits. Potency, µM, usual class: inhibitors. Biochemical Sfp PPTase activity, qHTS;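 further: the enzyme is Sfp with the accession as filed and its product quenches rhodamine fluorescence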
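Fluorescence-quenching assay with 15 nM Sfp, 5 uM rhodamine-CoA and 12.5 uM BHQ-2-labelled ybbR peptide in pH 7.6 Hepes/MgCl2 buffer. Enzyme was pre-incubated with compound for 15 min at room temperature. Rate was taken from the 30-min fluorescence change (525/598 nm).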
HP1b binding inh: HTS for Inhibitors of HP1-beta Chromodomain Interactions with Methylated Histone Tails; AID 540317, 2011; 390,000 compounds, 0.56% hits; Potency, µM (doses to about 114 µM), actives largely listed as inhibitors; Chromobox protein homolog 1 (Homo sapiens), P83916; AlphaScreen HP1-beta / biotin-H3K9me3 peptide binding; further: nearly all actives have a fitted effect of over 70% in size
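HP1-beta protein (50 nM final) preincubated 30 min at room temperature with biotinylated H3(1-18)K9me3 peptide (50 nM) in PBS pH 7.4, 0.01% Tween-20, then compound added for 30 min. AlphaScreen streptavidin donor/nickel chelate acceptor beads (10 ug/mL final), 30 min dark, luminescence read.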
Of the large screens only hits and unclear results are named; the others gave an inactive call. The call rests on the fitted dose curve; in most records, active means well fitted curve in the direction sought with a large enough effect; inconclusive means small, poorly fitted or top-dose-only effect, or another doubt; inactive means no such curve, though single readings can be large; an effect the other way counts as inactive or inconclusive.

CC(=O)NC(=S)Nc1ccc([N+](=O)[O-])cc1C	none (no result: G9a inh)
O=C(Cc1ccc2c(c1)OCCO2)N1CCN(c2ccccc2)CC1	G9a inh 50µM
O=C(COC(=O)CCC(=O)c1ccc(F)cc1)Nc1ccc(N2CCOCC2)cc1	G9a inh 50µM
COc1cccc2cc(C(=O)N3CCC(C)CC3)c(=O)oc12	G9a inh 50µM
O=C(NC(=S)Nn1cnnc1)c1ccc(F)cc1Cl	BAZ2B block inconclusive, G9a inh 14µM, Sfp PPTase inh 50µM, HP1b binding inh inconclusive
Cn1nc(CC(=O)NCc2ccc(F)cc2)c2ccccc2c1=O	none
CCOc1ccc(-c2nc(S(=O)(=O)c3ccccc3)c(N3CCOCC3)o2)cc1	G9a inh 50.1µM, Sfp PPTase inh inconclusive
C=CC[C@@H](CC(=O)N(CCO)Cc1ccccc1)C(=O)NC[C@H](OC(=O)[C@@H](CC=C)CC(=O)OC(C)(C)C)c1ccccc1	none (no result: BAZ2B block, G9a inh, Sfp PPTase inh)
COc1nccnc1NS(=O)(=O)c1ccc(NC(=S)NC(=O)c2ccccc2)cc1	BAZ2B block inconclusive, JMJD2A Tudor inh inconclusive, G9a inh 39.8µM
O=C1CSC(=S)N1/N=C/c1c(F)cccc1F	JMJD2A Tudor inh inconclusive, G9a inh 50.1µM, Sfp PPTase inh inconclusive
CCOc1ccc(CN(C)CC(=O)Nc2cccc3ccccc23)cc1OC	JMJD2A Tudor inh 0.79µM, G9a inh 7.1µM, Sfp PPTase inh inconclusive, HP1b binding inh inconclusive (no result: BAZ2B block)
CCC(CC)NC(=O)c1ccccc1Oc1ccccc1	none
O=C(Cc1c(O)c2ccccc2[nH]c1=O)NCc1cccc(F)c1	none
O=C(N/N=C/c1ccc(F)cc1)c1ccc(-n2cnnn2)cc1	none (no result: Sfp PPTase inh)
COC(=O)[C@]1(C)N[C@H](CN(C)S(=O)(=O)c2ccc(C(C)(C)C)cc2)[C@@H]2C(=O)N(C)C(=O)[C@@H]21	none (no result: BAZ2B block, G9a inh, Sfp PPTase inh)
NC(=O)C1(N2CCCCC2)CCN(Cc2nc3ccccc3c(=O)[nH]2)CC1	JMJD2A Tudor inh inconclusive, G9a inh inconclusive
COc1ccc(-c2nc(C#N)c(N3CCc4ccccc4C3)o2)cc1OC	BAZ2B block 7.08µM, JMJD2A Tudor inh inconclusive, G9a inh 28.2µM
O=C(Nc1ccc(Cl)cc1Cl)c1n[nH]c(Cn2cncn2)n1	BAZ2B block 56µM, JMJD2A Tudor inh inconclusive
CSCC[C@@H](N)C(=O)O	none (no result: BAZ2B block, JMJD2A Tudor inh, HP1b binding inh)
Oc1c(Cl)cc(Cl)cc1CNc1nccs1	G9a inh 79µM
CCc1noc(C)c1C(=O)N(C)CC(=O)Nc1ccccc1C(F)(F)F	none (no result: Sfp PPTase inh)
Cc1c2ccccc2c(CSC(=N)N)c2ccccc12	Sfp PPTase inh 44.7µM (no result: BAZ2B block, JMJD2A Tudor inh, G9a inh, HP1b binding inh)
CCN(CC)c1ccc(C(=O)NN)cc1	none
CC(C)c1ccc(NC(=S)NNC(=O)C2CC2)cc1	none (no result: G9a inh)
CC1(C)CC(=O)C(C=Nc2ccc3cn[nH]c3c2)=C(O)C1	G9a inh inconclusive
O=C(O)/C=C/C(=O)Nc1ccc(C2(c3ccc(NC(=O)/C=C/C(=O)O)cc3)c3ccccc3-c3ccccc32)cc1	BAZ2B block 50.1µM (no result: G9a inh)
CCOC(=O)c1cc2c(=O)n3ccccc3nc2n(Cc2ccco2)c1=NC(=O)c1cccc(OC)c1	Sfp PPTase inh 28µM
CC(NS(=O)(=O)c1ccc(Br)cc1)C(=O)NCc1ccc2c(c1)OCO2 (centres undefined)	none
COc1ccc(N2CCN(C(=O)CN3C(=O)NC4(CCCc5ccccc54)C3=O)CC2)cc1 (centres undefined)	G9a inh 39.8µM (no result: Sfp PPTase inh)
COc1ccc(-n2c(C)cc(/C=C3/SC(=S)N(C)C3=O)c2C)cc1	none
COc1cc(C(=O)N=c2sccn2C)c([N+](=O)[O-])cc1OC	none
CCOC(=O)Cc1csc(NC(=O)CSc2nccn2C)n1	none (no result: G9a inh)
CCCC(C(=O)NC1CCCC1)N(Cc1ccc2c(c1)OCO2)C(=O)c1snc(C(N)=O)c1N (centres undefined)	none
Cc1cccc(NC(=O)CNC(=O)Cn2cc(C(F)(F)F)cc(Cl)c2=O)c1C	G9a inh inconclusive (no result: Sfp PPTase inh)
CN(C)S(=O)(=O)c1cccc(NC(=O)CSc2nnnn2-c2ccccc2)c1	none
CCn1c(CNC(=O)c2ccco2)nnc1SCC(=O)c1ccc(OC)cc1	none
Cc1ccc2nc(-c3ccccc3)c(CC(=O)O)c(C(=O)O)c2c1	BAZ2B block inconclusive, G9a inh 45µM
CCn1c2ccccc2c2cc(NC(=O)c3ccc(Br)o3)ccc21	BAZ2B block inconclusive, JMJD2A Tudor inh 20µM, G9a inh 11µM, Sfp PPTase inh 11µM, HP1b binding inh inconclusive
Cc1sc2nc(CSc3ccc([N+](=O)[O-])c(C(F)(F)F)c3)[nH]c(=O)c2c1C	G9a inh inconclusive, Sfp PPTase inh 56µM
CNC(=S)Nc1cccc(S(=O)(=O)NC2=NCCC2)c1	G9a inh 50µM (no result: BAZ2B block)
O=C(N/N=C/c1ccc(-c2ccc([N+](=O)[O-])cc2)o1)[C@H]1C[C@@H]1c1ccccc1	none
CC(C)c1ccc(S(=O)(=O)c2ccc(NN)cc2)cc1	G9a inh 10µM
COc1cccc(CC(NC(C)=O)C(=O)NC2CCN(c3nc(C)cc(C)c3C#N)CC2)c1 (centres undefined)	none
O=C(O)CNC(=O)CC1S/C(=N/N=C2/NC(=O)CS2)NC1=O (centres undefined)	BAZ2B block 20µM, JMJD2A Tudor inh 22µM, G9a inh 28µM, Sfp PPTase inh 32µM
CN(C)Cc1cccc(-c2ccccc2)c1O	none (no result: BAZ2B block, G9a inh, Sfp PPTase inh)
Cc1nc2ccccc2n1Cc1n[nH]c(=S)n1-c1ccc(Cl)cc1	G9a inh inconclusive
CCN(CC)C(=O)c1ccc(C(=O)c2c(C)cc(C)cc2C)cc1	none
CN(Cc1ccccc1N1CCCC1)C(=O)c1cc2ccccc2o1	JMJD2A Tudor inh 40µM, HP1b binding inh inconclusive (no result: BAZ2B block, G9a inh, Sfp PPTase inh)
CN1CCN(C2=Cc3ccc(Cl)cc3Sc3ccc(F)cc32)CC1	BAZ2B block 50.1µM, JMJD2A Tudor inh 56.2µM, G9a inh inconclusive, Sfp PPTase inh inconclusive
S=c1[nH]nc(Cn2nnc3ccccc32)n1-c1ccccc1	JMJD2A Tudor inh 6.31µM, G9a inh 31.6µM
